PubChem BioAssay (EPA / NIEHS)
Records with an inconclusive call do not appear. Activity calls are given as the source filed them. How the source made its calls: active means hit-call score of the fitted dose curve at least 0.9, where 1 is the maximum; inconclusive means response in the unintended direction; inactive means score below 0.9.

Columns and labels:
[1] = molecular target: Luciferin 4-monooxygenase (Photinus pyralis) (UniProt P08659); assay: CCTE_Simmons_QuantiLum_inhib_2: CCTE's Firefly Luciferase Inhibition Assay, Simmons Lab (AID 2283767);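 further: potency for inhibitors that lower luciferase luminescence relative to DMSO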
Luciferin 4-monooxygenase (Photinus pyralis), sequence (P08659 whole entry, looked up): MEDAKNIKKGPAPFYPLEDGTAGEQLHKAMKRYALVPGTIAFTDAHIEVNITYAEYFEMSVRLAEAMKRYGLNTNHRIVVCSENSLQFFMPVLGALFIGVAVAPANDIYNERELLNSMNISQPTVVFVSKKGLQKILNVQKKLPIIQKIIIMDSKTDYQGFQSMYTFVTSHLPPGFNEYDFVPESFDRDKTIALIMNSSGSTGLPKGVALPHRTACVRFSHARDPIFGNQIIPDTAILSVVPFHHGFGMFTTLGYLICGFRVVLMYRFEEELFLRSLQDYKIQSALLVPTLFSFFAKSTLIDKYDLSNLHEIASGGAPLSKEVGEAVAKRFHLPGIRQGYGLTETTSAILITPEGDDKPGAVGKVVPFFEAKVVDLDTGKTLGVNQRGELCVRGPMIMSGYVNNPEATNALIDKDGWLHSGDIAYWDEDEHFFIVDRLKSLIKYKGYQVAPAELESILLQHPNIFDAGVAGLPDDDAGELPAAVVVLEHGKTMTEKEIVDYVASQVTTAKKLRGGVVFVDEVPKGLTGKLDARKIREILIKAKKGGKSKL
Outline: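 Cell-free QuantiLum luciferase, 5 ng/well; compounds 5 nM–87.5 uM final, 8 conc, 0.5% DMSO; 30 min, 37C, dark. Detection reagent (150 uM D-luciferin, 147 uM dATP, CoA, DTT, pH 7.8 final) injected per well, kinetic luminescence. Triplicate biological replicates.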

[2] = ACEA_AR_antagonist_AUC_viability: ACEA Biosciences xCELLigence Real-Time Cell Analysis on Androgen Receptor Antagonism for Viability (AID 2283776);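 further: 22Rv1 human prostate cancer cells growing on impedance electrode plates; area under impedance growth curve at 80 h after dosing as viability; hits lower the growth signal relative to DMSO meaning cytotoxicity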
Outline: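 22Rv1 prostate cells, continuous dosing up to 100 uM final (0.5% DMSO max), duplicate plates. Growth measured by impedance; AUC at 80 h, loss of signal vs DMSO.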

[3] = ACEA_ER_AUC_viability: ACEA Biosciences xCELLigence Real-Time Cell Analysis on Estrogen Receptor Agonism for Viability (AID 2283782);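 further: hit means loss of impedance signal meaning reduced cell growth or viability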
Outline: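 Read-out: real-time electrical impedance (RT-CES) area under curve, loss of signal taken as reduced viability, normalized to DMSO baseline. T-47D cells, charcoal-stripped serum medium, compounds up to 100 uM final, continuous exposure, 80 h.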

AR (gene 367) [4] = molecular target: AR (gene 367) (UniProt P10275); assay: ACEA_AR_agonist_80hr: ACEA Biosciences xCELLigence Real-Time Cell Analysis on Androgen Receptor Agonism for Proliferation (AID 2283783);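 further: hits increase impedance growth signal above DMSO baseline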
AR (gene 367), sequence (P10275 whole entry, looked up): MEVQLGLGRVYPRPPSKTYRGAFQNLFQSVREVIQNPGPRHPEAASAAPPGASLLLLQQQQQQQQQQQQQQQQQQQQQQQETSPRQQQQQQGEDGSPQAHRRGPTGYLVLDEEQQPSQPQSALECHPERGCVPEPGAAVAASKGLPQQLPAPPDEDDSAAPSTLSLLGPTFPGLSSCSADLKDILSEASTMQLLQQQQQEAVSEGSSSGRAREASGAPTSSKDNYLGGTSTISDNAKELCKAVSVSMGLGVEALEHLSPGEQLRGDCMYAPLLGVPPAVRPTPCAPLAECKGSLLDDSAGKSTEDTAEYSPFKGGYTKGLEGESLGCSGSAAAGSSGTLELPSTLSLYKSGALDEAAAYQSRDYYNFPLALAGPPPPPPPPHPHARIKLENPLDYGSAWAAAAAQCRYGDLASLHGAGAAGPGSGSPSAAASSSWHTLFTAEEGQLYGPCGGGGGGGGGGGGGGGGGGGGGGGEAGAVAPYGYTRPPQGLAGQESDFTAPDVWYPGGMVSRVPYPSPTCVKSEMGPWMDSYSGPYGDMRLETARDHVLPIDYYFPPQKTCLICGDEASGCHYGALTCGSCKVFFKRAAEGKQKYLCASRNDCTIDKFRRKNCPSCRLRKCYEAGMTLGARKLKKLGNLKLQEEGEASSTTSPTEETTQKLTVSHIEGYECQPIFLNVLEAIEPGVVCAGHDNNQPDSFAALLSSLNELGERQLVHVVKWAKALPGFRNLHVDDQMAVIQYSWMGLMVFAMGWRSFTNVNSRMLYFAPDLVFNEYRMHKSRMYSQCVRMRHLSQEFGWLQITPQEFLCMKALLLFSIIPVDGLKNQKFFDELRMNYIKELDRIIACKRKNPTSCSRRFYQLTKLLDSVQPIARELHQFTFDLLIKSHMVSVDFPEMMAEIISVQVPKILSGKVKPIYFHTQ
Outline: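 Impedance (RT-CES) growth signal at 80 h post-dose; 22Rv1 cells, 8-pt 1:4 series, top 100 uM final, DMSO ≤0.5%; duplicate plates; gain-of-signal fit relative to DMSO baseline.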

AR (gene 367) [5] = molecular target: AR (gene 367) (UniProt P10275); assay: ACEA_AR_antagonist_80hr: ACEA Biosciences xCELLigence Real-Time Cell Analysis on Androgen Receptor Antagonism for Proliferation (AID 2283787);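 further: 22Rv1 human prostate cancer cells with growth followed by electrical impedance; hits lower the impedance growth signal relative to DMSO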
Outline: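 Measures real-time proliferation of 22Rv1 prostate cancer cells by electrode impedance at 80 hours after dosing. Test articles ran at eight concentrations (1:4 steps, top 100 uM final) in biological duplicate.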

[6] = ACEA_AR_agonist_AUC_viability: ACEA Biosciences xCELLigence Real-Time Cell Analysis on Androgen Receptor Agonism for Viability (AID 2283775);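 on AC50: viability read 80 hours after compound addition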
Outline: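 Viability endpoint from xCELLigence impedance in 22Rv1 prostate cells at 80 h. Eight-point series, 100 uM maximum final.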

[7] = STM_H9_NormalizedViability: Cytotoxicity Assessment at 120 hours in the Stemina devTOX quickPredict H9 human embryonic stem cell (hESC)-based Assay (AID 2283784)
Outline: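 CellTiter-Fluor RFU, background-subtracted, expressed relative to 0.1% DMSO neutral control by plate. Pluripotent H9 cells; treatment with daily re-dosing. Plates carried 1uM methotrexate (positive) and 5 nM methotrexate (negative) references.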

O=S1(=O)OC(c2cc(Br)c(O)c(Br)c2)(c2cc(Br)c(O)c(Br)c2)c2ccccc21
AC50 [1]: 32.1 µM (active)
outcome [2]: inactive
outcome [3]: inactive
outcome (AR (gene 367) [4]): inactive
outcome (AR (gene 367) [5]): inactive

O=S1OC[C@@H]2[C@H](CO1)[C@]1(Cl)C(Cl)=C(Cl)[C@@]2(Cl)C1(Cl)Cl (stereo partly drawn)
outcome [6]: inactive
outcome [2]: inactive
AC50 [3]: 50 µM (active)
outcome (AR (gene 367) [5]): inactive

CC(C)N(C(=O)CCl)c1ccccc1
AC50 [6]: 24.2 µM (active)
AC50 [2]: 16.6 µM (active)
AC50 [3]: 18.5 µM (active)
outcome (AR (gene 367) [4]): inactive

Nc1ccc(N)cc1
AC50 [1]: 13.9 µM (active)
outcome [6]: inactive
outcome [2]: inactive
AC50 [3]: 49.8 µM (active)

O=S(=O)(c1ccc(Cl)cc1)c1cc(Cl)c(Cl)cc1Cl
AC50 [3]: 69.2 µM (active)

O=C(O)COc1ccc(Cl)cc1
outcome [6]: inactive
outcome [3]: inactive

Cc1cc(Cl)ccc1OC(C)C(=O)O (stereo not drawn)
outcome [6]: inactive
outcome [3]: inactive

Oc1c(Br)cc(Br)cc1Br
outcome [2]: inactive
outcome [3]: inactive

Cc1cccc(OP(=O)(Oc2cccc(C)c2)Oc2cccc(C)c2)c1
AC50 [3]: 17.3 µM (active)

C=CC(Cl)CCl (stereo not drawn)
outcome [6]: inactive
AC50 [2]: 4.53 µM (active)
outcome (AR (gene 367) [4]): inactive
outcome (AR (gene 367) [5]): inactive

O=[N+]([O-])c1cccc2ccccc12
outcome [3]: inactive

O=C1C=CC(=O)c2ccccc21
AC50 [3]: 22.5 µM (active)

N#CCCC(Br)(C#N)CBr (stereo not drawn)
outcome [2]: inactive
AC50 [3]: 10.9 µM (active)
AC50 [7]: 95.3 µM (active)

OCCN(CCO)CCO
outcome [2]: inactive
outcome [7]: inactive

CC1(C)[C@H](C(=O)O[C@H](C#N)c2cccc(Oc3ccccc3)c2)[C@@H]1/C=C(\Cl)C(F)(F)F
AC50 [3]: 42.5 µM (active)

C1CN2CCN1CC2
outcome [3]: inactive

CC[N+](CC)(CC)CC
outcome [3]: inactive

CCC(C)(C#N)N=NC(C)(C#N)CC (stereo not drawn)
outcome [3]: inactive

CC(C)(C)c1cc([N+](=O)[O-])cc(C(C)(C)C)c1O
AC50 [3]: 24.3 µM (active)

O=C(N[C@H]1CN2CCC1CC2)c1ccc2c(c1)OCCO2
outcome [2]: inactive
outcome [3]: inactive
outcome (AR (gene 367) [4]): inactive
outcome (AR (gene 367) [5]): inactive

Cc1ccc(CCl)cc1
AC50 [3]: 40.7 µM (active)

O=C(CCl)NCO
outcome [3]: inactive

CCOC(=O)Cc1ccccc1
AC50 [3]: 50 µM (active)

O=CCCl
outcome [2]: inactive
AC50 [3]: 10.3 µM (active)

CCCCS(=O)(=O)Cl
AC50 [3]: 53.1 µM (active)

Cc1cc(Cl)ccc1O
outcome [2]: inactive
outcome [3]: inactive
